Assay results published in PubChem BioAssay (NCATS).
Records with an inconclusive call do not appear. Values without a mark were called inactive. Active and inactive are the calls of the source. Calls come from the whole dose curve; as a rule, active = well fitted inhibition curve with a large enough effect; inconclusive = small, poorly fitted or top-dose-only effect; inactive = flat fitted curve, though single readings scatter.

System: Zika virus NS2B-NS3 protease
Test: Primary screen GU AMC qHTS for Zika virus inhibitors (AID 1347154);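 note: 0% = no-inhibitor control and -100% = no-enzyme control; nearly all actives have a fitted effect of over 70% in size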
Conditions: Zika NS2B-NS3 unlinked protease, AMC fluorogenic substrate; series mostly up to 54.1 µM; activity change, negative = inhibition: at the top concentration
Procedure, shortened: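 Unlinked Zika NS2B hydrophilic domain–NS3 protease complex at 25 nM in 10 mM Tris-HCl pH 8.0, 0.01% Tween 20, with an AMC peptide substrate. Fluorescence change (340/450 nm) over 15 min at room temperature, normalized to controls, fitted to 4-parameter Hill.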

Structure (SMILES)	activity change, negative = inhibition	Potency
CC[C@H]1C[C@@H]2C[C@H]3c4[nH]c5ccc(OC)cc5c4CCN(C2)[C@@H]13	-10.4% [at 104 µM]	
CN(C)CCc1c[nH]c2ccc(O)cc12	-4.83% [at 104 µM]	
CC(CC(C(N)=O)(c1ccccc1)c1ccccc1)N(C)C (configuration not stated)	4%	
CN(C)C(=O)Oc1cc(OC(=O)N(C)C)cc(C(O)CNC(C)(C)C)c1 (configuration not stated)	-3.84%	
O=c1n(Cl)c(=O)n(Cl)c(=O)n1Cl	-2.28%	
C1CN2CCC1CC2	-3.07%	
CCN(CC)CCOC(=O)C(C)(c1ccccc1)c1ccccc1	4.46%	
COCC(=O)N(c1c(C)cccc1C)C(C)C(=O)OC (configuration not stated)	4.97%	
Cc1nc2ccccc2c(=O)n1-c1ccccc1Cl	-0.954% [at 104 µM]	
ClCc1cccc(Cl)c1	-0.447%	
CCN(CC)C(C)C(=O)c1ccccc1 (configuration not stated)	-5.72%	
CCOC(=O)NC(O)C(Cl)(Cl)Cl (configuration not stated)	-0.0254%	
CCCCCCCCCCCC[N+](C)(C)CCOc1ccccc1	-18.3%	
COc1cc(CC#N)cc(OC)c1OC	2.78%	
c1ccc2c(c1)Sc1ccccc1N2CC1CN2CCC1CC2 (configuration not stated)	-5.42%	
CC1N=C(N)OC1c1ccccc1 (configuration not stated)	1.37% [at 104 µM]	
C[C@]12Cc3nonc3C[C@@H]1CC[C@@H]1[C@@H]2CC[C@@]2(C)[C@H]1CC[C@]2(C)O	-5.33%	
OC(c1ccccc1)(c1ccccc1)C1CCNCC1	-6.82%	
CN1[C@@H]2CC[C@H]1CC(OC(=O)c1cc(Cl)cc(Cl)c1)C2 (some centres not stated)		inactive

Structure (SMILES)	activity change, negative = inhibition	Potency
O=C(CCCN1CCC(n2c(=O)[nH]c3ccccc32)CC1)c1ccc(F)cc1	-2.96%	
CCCCCCCCC(=O)NCc1ccc(O)c(OC)c1	-2.12%	
Cc1nnc2n1-c1sc(CCC(=O)N3CCOCC3)cc1C(c1ccccc1Cl)=NC2	-3.42%	
O=C1NCN(c2ccccc2)C12CCN(CCCOc1ccc(F)cc1)CC2		inactive
C=CCOC(Cn1ccnc1)c1ccc(Cl)cc1Cl (configuration not stated)	-0.698%	
CC[C@H](O)C(C[C@H](C)N(C)C)(c1ccccc1)c1ccccc1	-0.39% [at 104 µM]	
C[N+]1(CCC(C(N)=O)(c2ccccc2)c2ccccc2)CCCCC1	4.21%	
CN1C(=O)CN=C(c2ccccc2)c2cc(Cl)ccc21	0.296%	
CCN1CCCC1CNC(=O)C(O)(c1ccccc1)c1ccccc1 (configuration not stated)	-3.04%	
C[C@@H]1CC[C@H]2[C@@H](C)C(=O)O[C@@H]3O[C@@]4(C)CC[C@@H]1[C@]32OO4	4.78%	
Clc1ccc(C(OCCN2CCCCC2)c2ccccc2)cc1 (configuration not stated)	-0.882%	
C[C@]12CC[C@H]3[C@@H](CCC4=CC(=O)CC[C@@]43C)[C@@H]1CC[C@@H]2C(=O)O	0.908%	
COc1cc(C[C@@H](C)N)c(OC)cc1C	7.39% [at 104 µM]	
CC(Cc1ccccc1)NCCCCl (configuration not stated)	-4.37%	
O=C1CN2CCOC2(c2ccccc2Cl)c2cc(Cl)ccc2N1 (configuration not stated)	-3.81%	
CC(Cc1ccccc1)NCc1ccccc1Cl (configuration not stated)	-11%	
C[C@H](CN1CCOCC1)C(C(=O)N1CCCC1)(c1ccccc1)c1ccccc1	-4.02% [at 104 µM]	
CCCC(C)C1(CC)C(=O)N=C(S)NC1=O (configuration not stated)	-3.99%	
